# Laboratory results published in ChEMBL document CHEMBL3988442, “University of Dundee, Small-Polar-MMV Screening Library” (2021).
# For some of these results: Potency and affinity values are given separately.
# Legend:
# Parameters in all cases: scale not given: direction of the effect not stated beside the values
# [1] = target: Protein translocase subunit SecA (Escherichia coli (strain K12)) (UniProt P10408); assay: Assay to Identify E. coli SecA ATPase Inhibitors; assay type: functional; conditions: 30 µM
# Protein translocase subunit SecA (Escherichia coli (strain K12)), sequence (P10408 whole entry): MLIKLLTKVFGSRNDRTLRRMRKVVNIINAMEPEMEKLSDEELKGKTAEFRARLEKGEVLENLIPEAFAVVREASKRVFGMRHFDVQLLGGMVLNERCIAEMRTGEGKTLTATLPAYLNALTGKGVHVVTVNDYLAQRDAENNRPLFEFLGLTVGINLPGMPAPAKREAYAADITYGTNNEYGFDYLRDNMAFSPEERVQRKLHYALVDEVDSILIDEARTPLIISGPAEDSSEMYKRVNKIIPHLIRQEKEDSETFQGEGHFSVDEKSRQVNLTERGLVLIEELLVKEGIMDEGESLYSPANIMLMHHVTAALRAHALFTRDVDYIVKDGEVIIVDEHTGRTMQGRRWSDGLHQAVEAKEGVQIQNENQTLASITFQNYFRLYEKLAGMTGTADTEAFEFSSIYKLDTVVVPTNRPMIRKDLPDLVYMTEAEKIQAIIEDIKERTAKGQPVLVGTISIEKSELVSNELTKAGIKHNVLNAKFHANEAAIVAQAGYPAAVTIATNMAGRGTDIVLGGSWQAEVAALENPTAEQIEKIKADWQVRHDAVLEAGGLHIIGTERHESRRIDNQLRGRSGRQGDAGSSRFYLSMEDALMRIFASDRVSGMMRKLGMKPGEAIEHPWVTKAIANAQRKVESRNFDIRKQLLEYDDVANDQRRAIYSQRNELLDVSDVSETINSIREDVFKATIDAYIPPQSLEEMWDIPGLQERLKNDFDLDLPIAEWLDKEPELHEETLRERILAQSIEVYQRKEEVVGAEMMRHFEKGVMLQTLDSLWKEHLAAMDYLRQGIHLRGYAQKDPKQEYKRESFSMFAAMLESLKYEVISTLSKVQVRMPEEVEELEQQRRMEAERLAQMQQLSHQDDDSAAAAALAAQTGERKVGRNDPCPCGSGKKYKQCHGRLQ
# [2] = target: T1, Ubiquitin-activating enzyme e1, putative (Leishmania donovani (strain BPK282A1)) (UniProt E9BSI1); assay: Leishmania donovani Ubiquitin Activating Enzyme (LdE1); assay type: functional; conditions: 30 µM
# T1 sequence (whole entry): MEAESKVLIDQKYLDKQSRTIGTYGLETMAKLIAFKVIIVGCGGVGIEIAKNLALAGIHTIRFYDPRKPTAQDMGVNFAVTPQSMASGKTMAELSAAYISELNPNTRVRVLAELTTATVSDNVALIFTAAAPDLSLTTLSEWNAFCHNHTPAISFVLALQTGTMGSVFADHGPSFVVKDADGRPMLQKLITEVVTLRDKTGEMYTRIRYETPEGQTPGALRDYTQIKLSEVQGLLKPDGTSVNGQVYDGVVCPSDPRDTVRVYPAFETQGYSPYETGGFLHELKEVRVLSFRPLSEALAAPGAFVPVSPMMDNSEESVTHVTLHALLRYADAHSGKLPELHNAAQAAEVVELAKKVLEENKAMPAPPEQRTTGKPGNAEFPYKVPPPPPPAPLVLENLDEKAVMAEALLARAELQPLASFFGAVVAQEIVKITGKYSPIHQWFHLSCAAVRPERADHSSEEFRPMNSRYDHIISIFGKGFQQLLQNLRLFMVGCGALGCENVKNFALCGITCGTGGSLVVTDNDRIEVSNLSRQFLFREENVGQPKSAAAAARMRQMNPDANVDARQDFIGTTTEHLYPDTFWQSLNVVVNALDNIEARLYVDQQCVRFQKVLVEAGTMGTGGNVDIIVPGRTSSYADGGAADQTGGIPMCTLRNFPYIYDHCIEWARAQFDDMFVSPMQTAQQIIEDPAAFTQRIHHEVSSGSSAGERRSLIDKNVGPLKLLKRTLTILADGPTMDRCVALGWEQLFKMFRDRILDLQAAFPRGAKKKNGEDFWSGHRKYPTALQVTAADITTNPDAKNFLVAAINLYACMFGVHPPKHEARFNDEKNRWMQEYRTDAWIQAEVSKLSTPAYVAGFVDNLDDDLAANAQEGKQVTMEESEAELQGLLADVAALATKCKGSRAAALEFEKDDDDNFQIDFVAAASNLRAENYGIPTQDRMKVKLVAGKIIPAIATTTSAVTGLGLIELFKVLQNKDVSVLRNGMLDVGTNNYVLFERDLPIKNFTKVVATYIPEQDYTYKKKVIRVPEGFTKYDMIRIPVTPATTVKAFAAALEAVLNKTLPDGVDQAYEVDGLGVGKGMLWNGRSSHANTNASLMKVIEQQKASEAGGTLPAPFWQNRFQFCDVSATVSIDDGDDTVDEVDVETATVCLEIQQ
# [3] = target: AMP-activated protein kinase, AMPK (Homo sapiens) (UniProt P54646+O43741+P54619+Q9UGJ0+Q9Y478+Q13131+Q9UGI9); assay: AMP-dependent Kinase enzyme assay. An in vitro enzyme assay that detects ADP turnover that is directly proportional to AMPK activity. This uses naive AMPK that is activated during the assay with MK-8722; assay type: functional; conditions: 30 µM
# [4] = target: Sialic acid-binding Ig-like lectin 9 (Homo sapiens) (UniProt Q9Y336); assay: Hs-Siglec9 ALPHAscreen SOP 20170721; conditions: 10 µM
# Sialic acid-binding Ig-like lectin 9 (Homo sapiens), sequence (Q9Y336 whole entry): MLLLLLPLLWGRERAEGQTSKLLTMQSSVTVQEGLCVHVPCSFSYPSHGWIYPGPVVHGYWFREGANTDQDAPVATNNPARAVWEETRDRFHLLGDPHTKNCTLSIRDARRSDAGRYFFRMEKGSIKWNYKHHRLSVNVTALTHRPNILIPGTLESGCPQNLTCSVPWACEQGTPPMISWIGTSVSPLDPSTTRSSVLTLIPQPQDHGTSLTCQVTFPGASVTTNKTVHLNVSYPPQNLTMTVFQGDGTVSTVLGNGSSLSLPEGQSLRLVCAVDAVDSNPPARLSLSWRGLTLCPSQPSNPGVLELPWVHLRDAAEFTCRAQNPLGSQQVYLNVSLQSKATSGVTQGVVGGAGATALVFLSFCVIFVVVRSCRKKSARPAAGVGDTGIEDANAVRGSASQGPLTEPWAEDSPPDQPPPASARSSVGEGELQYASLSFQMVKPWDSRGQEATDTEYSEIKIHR
# [5] = tested on: Trypanosoma cruzi; assay: Trypanosoma cruzi phosphomannomutase and mannose-1-phosphate guanylyltransferase assay; assay type: functional; conditions: 10 µM
# [6] = target: T2, Arginase-2, mitochondrial (Homo sapiens) (UniProt P78540); assay: in vitro enzyme assay to detect the production of urea directly proportional to the activity of Arginase II; assay type: functional; conditions: 33.3 µM; further: in the data most compounds retested in dose-response had high values
# T2 sequence (whole entry): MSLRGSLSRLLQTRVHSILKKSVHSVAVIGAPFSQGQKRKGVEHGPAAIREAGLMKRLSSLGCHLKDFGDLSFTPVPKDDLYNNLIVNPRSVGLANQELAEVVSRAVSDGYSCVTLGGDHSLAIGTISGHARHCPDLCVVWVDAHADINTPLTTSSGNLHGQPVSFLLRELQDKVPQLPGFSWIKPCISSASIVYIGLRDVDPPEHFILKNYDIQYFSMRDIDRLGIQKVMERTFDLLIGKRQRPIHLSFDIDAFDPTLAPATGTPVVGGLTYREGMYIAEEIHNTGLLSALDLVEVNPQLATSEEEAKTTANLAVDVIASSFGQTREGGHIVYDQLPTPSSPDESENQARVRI
# [7] = target: T3, Proteasome subunit beta (Trypanosoma cruzi) (UniProt O96673); assay: Trypanosoma cruzi proteasome chymotrypsin-like activity (TcProtChymo) assay.; further: in the data most compounds retested in dose-response had high values; assay type: functional; conditions: 9.37 µM
# T3 sequence (whole entry): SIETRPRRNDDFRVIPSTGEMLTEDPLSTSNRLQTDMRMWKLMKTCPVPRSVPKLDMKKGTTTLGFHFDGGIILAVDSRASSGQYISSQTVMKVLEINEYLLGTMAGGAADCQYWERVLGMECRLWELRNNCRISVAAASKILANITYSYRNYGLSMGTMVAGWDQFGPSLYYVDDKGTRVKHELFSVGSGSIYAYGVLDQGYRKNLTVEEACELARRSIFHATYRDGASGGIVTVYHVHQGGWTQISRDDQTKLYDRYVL
# [8] = species on record: Homo sapiens; assay: To identify inhibition of the IFN signalling (Jak-Stat) pathway via expression of an eGFP reporter gene under the control of an IFN-stimulated response element (ISRE) containing MxA promoter.; assay type: functional; conditions: 30 µM
# [9] = target: T4, Tyrosyl-tRNA synthetase, putative (Trypanosoma cruzi (strain CL Brener)) (UniProt Q4DSP6); assay: Trypanosoma cruzi tyrosyl tRNA synthetase (TcYRS) _High Tyrosine SOP; assay type: functional; conditions: 30 µM; further: in the data most compounds retested in dose-response had high values
# T4 sequence (whole entry): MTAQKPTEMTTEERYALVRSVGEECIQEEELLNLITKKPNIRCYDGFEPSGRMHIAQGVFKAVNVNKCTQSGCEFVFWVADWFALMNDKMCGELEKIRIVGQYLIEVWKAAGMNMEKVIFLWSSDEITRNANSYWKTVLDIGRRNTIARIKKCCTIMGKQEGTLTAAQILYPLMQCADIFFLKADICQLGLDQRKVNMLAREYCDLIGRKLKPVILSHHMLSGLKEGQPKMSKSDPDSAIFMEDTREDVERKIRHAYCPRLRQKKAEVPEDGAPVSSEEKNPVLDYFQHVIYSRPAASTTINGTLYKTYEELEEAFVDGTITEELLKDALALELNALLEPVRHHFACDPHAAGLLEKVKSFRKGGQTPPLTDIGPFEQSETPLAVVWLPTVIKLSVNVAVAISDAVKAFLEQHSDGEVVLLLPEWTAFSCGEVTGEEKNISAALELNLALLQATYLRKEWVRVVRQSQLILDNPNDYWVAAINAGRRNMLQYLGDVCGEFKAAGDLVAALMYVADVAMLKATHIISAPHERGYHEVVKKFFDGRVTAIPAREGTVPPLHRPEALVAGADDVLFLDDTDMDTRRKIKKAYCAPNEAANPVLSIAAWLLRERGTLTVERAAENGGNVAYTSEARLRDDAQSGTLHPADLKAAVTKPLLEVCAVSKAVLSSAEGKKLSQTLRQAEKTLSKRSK
# [10] = target: T4, Tyrosyl-tRNA synthetase, putative (Trypanosoma cruzi (strain CL Brener)); assay: Trypanosoma cruzi tyrosyl tRNA synthetase (TcYRS) SOP; assay type: functional; conditions: 30 µM
# [11] = target: Chromo domain-containing protein 1 (Saccharomyces cerevisiae (strain ATCC 204508 / S288c) (Baker's yeast)) (UniProt P32657); assay: ScCHD-1 Enzyme Inhibition Assay; assay type: functional; conditions: 30 µM; further: in the data most compounds retested in dose-response had high values
# Chromo domain-containing protein 1 (Saccharomyces cerevisiae (strain ATCC 204508 / S288c) (Baker's yeast)), sequence (P32657 whole entry, the tested form may be a part): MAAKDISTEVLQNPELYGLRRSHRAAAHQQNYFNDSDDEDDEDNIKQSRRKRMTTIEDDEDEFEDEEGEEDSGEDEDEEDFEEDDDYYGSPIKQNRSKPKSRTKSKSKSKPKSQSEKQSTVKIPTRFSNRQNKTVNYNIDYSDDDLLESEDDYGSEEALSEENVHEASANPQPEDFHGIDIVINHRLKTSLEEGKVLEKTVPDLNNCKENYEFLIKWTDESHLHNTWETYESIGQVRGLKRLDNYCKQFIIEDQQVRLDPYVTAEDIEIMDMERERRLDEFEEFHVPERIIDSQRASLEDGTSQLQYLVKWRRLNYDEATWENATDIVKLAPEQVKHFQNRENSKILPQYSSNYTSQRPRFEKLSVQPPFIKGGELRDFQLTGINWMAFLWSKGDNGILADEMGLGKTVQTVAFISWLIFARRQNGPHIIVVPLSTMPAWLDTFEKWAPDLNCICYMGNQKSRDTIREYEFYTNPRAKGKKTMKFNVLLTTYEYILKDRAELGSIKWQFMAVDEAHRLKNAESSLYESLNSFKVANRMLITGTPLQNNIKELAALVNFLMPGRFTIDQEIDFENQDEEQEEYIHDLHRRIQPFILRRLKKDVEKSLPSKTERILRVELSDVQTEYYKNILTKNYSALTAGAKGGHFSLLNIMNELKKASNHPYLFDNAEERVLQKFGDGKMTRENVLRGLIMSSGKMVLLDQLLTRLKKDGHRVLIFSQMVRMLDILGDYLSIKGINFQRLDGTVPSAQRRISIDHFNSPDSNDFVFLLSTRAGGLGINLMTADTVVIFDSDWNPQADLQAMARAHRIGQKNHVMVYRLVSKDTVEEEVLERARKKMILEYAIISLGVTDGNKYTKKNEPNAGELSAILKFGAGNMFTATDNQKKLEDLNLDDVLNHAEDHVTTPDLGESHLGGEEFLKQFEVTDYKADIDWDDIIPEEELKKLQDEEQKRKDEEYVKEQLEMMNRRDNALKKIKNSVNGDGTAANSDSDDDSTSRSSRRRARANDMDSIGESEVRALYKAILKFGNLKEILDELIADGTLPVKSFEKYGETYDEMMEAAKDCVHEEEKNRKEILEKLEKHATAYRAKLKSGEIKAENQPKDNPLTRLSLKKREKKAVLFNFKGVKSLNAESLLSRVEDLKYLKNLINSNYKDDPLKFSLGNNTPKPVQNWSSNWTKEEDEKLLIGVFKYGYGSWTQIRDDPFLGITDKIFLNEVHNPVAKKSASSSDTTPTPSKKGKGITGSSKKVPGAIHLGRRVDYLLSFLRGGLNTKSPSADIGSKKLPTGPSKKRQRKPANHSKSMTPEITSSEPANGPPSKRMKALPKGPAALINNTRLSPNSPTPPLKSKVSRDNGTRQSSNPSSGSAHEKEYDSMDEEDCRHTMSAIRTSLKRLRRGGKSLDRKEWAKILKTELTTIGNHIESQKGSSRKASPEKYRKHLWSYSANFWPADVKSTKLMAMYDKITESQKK
SMILES,Percent Effect [1] [%],Percent Effect [2] [%],Percent Effect [3] [%],Percent Effect [4] [%],Percent Effect [5] [%],Percent Effect [6] [%],Percent Effect [7] [%],Percent Effect [8] [%],Percent Effect [9] [%],Percent Effect [10] [%],Percent Effect [11] [%]
O=C(CCc1nccs1)N1CCC(N2CCNC2=O)CC1,-3.04,13.7,-3.05,-5.29,-3.33,1.82,12.6,12.7,5.38,12.5,-3.97
CS(=O)(=O)NC[C@]12COC[C@H]1CN(CC1CCCC1)C2,-4.19,5.41,8.19,-4.23,-4.79,1.59,20.1,0.262,2.16,7.69,0.895
CNc1nc2c(s1)C(c1c(F)cccc1Cl)CC(=O)N2 (stereo unspecified),-1.81,13.2,-308,1.93,4.58,-4.73,6.81,-0.412,2.13,2.6,22.5
CN1CCC(Oc2ccc(NC(=O)c3ccccc3Br)cc2)CC1,-0.903,-2.6,0.999,7.1,6,-4.14,10.8,7.69,1.07,3.7,-4.57
Cc1ccc(C(NC(=O)CC2CCN(C(C)C)CC2)C(=O)O)cc1 (stereo unspecified),-4.94,2.7,-0.654,-0.948,1.74,0.476,1.55,0.454,2.65,9.76,0.336
CCCc1nc(CN2CCN(Cc3noc(CCC)n3)CC2)no1,-5.83,13.9,-4.71,0.206,-0.718,-8.39,10.5,7.72,11.5,17.7,-33.6
Cc1cc(CN(C)C(=O)NC(C)c2nncn2C)no1 (stereo unspecified),-1.93,15.3,-8.88,15.4,2.43,35.8,22.6,-0.22,3.16,10.3,72
CCc1ccc(CCC(=O)N2CCOCC2c2ncon2)cc1 (stereo unspecified),2.75,-8.11,4.51,1.5,-2.69,3.14,3.05,13.7,-0.99,1.22,8.82
CCn1ncnc1C(C)NC(=O)C1CCN(C(C)C)CC1 (stereo unspecified),-3.72,5.41,-4.36,22.1,0.0978,2.73,15,-2.01,9.68,21,-5.24
Cc1cn2c(n1)CCC(NC(=O)c1ccc(CS(C)(=O)=O)o1)C2 (stereo unspecified),-2.09,7.89,0.931,9.84,4.13,0.766,9.52,3.27,3.43,9.76,-9.57
CN(Cc1nnc(-c2ccco2)o1)CC1CCCN1c1cccnn1 (stereo unspecified),-4.76,10.4,-4.64,-13.5,-0.881,2.32,21.9,15.6,4.76,9.41,-19.2
